ASM inhibitor: inhibitors of human secretory acid sphingomyelinase; P17405; AID 504937; 340,000 compounds, 0.006% hits; placental ASM, HMU-PC fluorogenic substrate, 60 min; Potency, µM (doses to about 57.5 µM), for inactives: at the highest dose activity change, negative = inhibition, hits mostly inhibitors; active = well fitted inhibition curve with a large enough effect; inconclusive = small, poorly fitted or top-dose-only effect; inactive = no such curve, though single readings can be large or run the other way
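Fluorescence read-out (Ex 386 nm, Em 447 nm) after stopping the reaction at pH 10. Enzyme: ASM from human placenta; substrate HMU-PC0, 9 uM final; 60 min, 37 °C. Compound preincubation 10 min, ambient temperature.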
Rango complex inh: Rango-importin beta binding inhibition; 340,000 compounds, 0.031% hits; Q14974; Potency, µM (titrated, usually from 92.2 µM), without a hit: at the highest dose inhibition of complex formation; Rango CFP/YFP FRET sensor + importin beta, 45 min;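 also: 0% = DMSO wells and 100% = buffer wells lacking importin beta; nearly all actives have a fitted effect of over 15% in size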
Target sequence (Q14974 whole entry, looked up): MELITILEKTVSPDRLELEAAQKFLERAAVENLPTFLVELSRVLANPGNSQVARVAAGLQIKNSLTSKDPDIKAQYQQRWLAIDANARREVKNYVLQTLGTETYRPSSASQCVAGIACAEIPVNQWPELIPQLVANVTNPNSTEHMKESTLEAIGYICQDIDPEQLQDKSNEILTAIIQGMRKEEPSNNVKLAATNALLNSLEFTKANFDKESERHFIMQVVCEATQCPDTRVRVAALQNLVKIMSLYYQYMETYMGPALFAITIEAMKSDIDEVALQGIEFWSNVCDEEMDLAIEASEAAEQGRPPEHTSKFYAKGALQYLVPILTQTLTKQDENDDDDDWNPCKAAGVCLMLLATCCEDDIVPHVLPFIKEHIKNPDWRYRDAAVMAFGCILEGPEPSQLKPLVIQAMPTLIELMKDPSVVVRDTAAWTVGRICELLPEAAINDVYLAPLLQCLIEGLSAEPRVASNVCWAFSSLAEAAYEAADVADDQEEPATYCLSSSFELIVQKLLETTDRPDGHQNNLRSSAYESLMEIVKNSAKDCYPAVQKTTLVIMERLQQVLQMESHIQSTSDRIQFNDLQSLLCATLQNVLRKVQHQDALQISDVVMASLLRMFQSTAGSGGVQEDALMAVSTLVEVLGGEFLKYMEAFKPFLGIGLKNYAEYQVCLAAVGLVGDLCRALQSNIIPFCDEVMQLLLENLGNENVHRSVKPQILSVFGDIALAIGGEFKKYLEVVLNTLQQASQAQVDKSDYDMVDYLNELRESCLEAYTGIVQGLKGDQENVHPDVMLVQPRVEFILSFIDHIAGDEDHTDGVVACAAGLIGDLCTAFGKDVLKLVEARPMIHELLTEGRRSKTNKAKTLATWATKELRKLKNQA
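FRET biosensor Rango (snurportin 1 IBB between N-terminal EYFP and C-terminal Cerulean), 50 nM in PBS/1 mM DTT/0.02% Tween-20/0.1% BSA, preincubated 5 min RT with compound; 0.125 microM importin beta added, 45 min RT, CFP/YFP FRET ratio read.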
Rango release inh: prevents RanGTP from dissociating the Rango-importin beta complex; Biochemical FRET Rango-importin beta, RanGTP-induced dissociation; O95149+P62826; AID 540253; Potency, µM (highest dose often 46.1 µM), without a hit: top-dose activity change, negative = inhibition; 340,000 compounds, 0.071% hits; also: % of control where 0% means no effect; nearly all actives have a fitted effect of over 45% in size
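Rango/importin beta premix (0.1/0.25 uM final), PBS + 1 mM DTT + 0.02% Tween-20 + 0.1% BSA; cpd 5 min RT; FRET pre-read; + RanGTP-RCC1 (0.6 uM Ran, 2 mM GTP, 0.2 uM RCC1); 45 min RT; FRET post-read, ex 430, em 486/530 nm.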
gsp antag: antagonists of gsp mutant (McCune-Albright syndrome); gsp-mutant cells, cAMP HTRF, 30 min; Potency, µM (highest dose often 76.9 µM), for inactives: top-dose activity change, negative = inhibition, hits mostly inhibitors; 340,000 compounds, 0.4% hits; AID 624288; calls by dose curve; cell line not stated here;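 also: intracellular cAMP measured with PDE inhibitor Ro 20-1724 present during compound exposure; % is scaled to controls: 0 for no effect and ±100 for the full control effect; nearly all actives have a fitted effect of over 65% in size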
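Cells, 2000/well, grown 16–24 h in DMEM 10% FBS with 0.5 mg/ml G418, then compounds plus […] (300 uM addition stock), 30 min at 37C. cAMP read by HTRF (cAMP-d2 and anti-cAMP antibody-K in lysis buffer) after 30 min RT.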
gsp agonist: agonists of gsp mutant (McCune-Albright syndrome); gsp mutant cells, cAMP HTRF, 30 min; Potency, µM (series often up to 76.9 µM), without a hit: top-dose activation (cAMP increase), usual class: activators; 340,000 compounds, 0.13% hits; active = well fitted activation curve with a large enough effect; inconclusive = small, poorly fitted or top-dose-only effect, or another doubt; inactive = no such curve, though single readings can be large or run the other way; cell line not stated here;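 also: phosphodiesterase inhibitor Ro 20-1724 added with compounds to block cAMP breakdown; nearly all actives have a fitted effect of over 60% in size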
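Cells stably selected in G418 were plated at 2000/well, grown 16-24 hr, then given compounds in DMSO with the PDE inhibitor […] (300 uM solution added) for 30 min at 37C; cAMP was read by HTRF.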
* marks the source's active call; other numbers are inactive results; [ ] = dose if it differs, or a comment. A selection: hits, their analogues and other compounds. The true share with any hit is near 0.67%. Unless noted, calls follow the shape of the full dose curve. Potency is read from the fitted curve at half-maximal effect.

How did Cc1ccc(-n2nc3c([n+]2[O-])CCc2c-3no[n+]2[O-])cc1 do in these assays?
ASM inhibitor: -0.7%; Rango complex inh: -1.7%; Rango release inh: 0.5%; gsp antag: -2.1%; gsp agonist: 9.5%

What do the screens show for `CCCCOc1ccc(-c2c(C(=O)Nc3ccccc3)c(C)[nH]c(=S)c2C#N)cc1`?
ASM inhibitor: -6.8%; Rango complex inh: -2.0%; Rango release inh: 7.6%; gsp antag: 14.5%; gsp agonist: 2.51µM*

What do the screens show for `CC1CC(C)C(=O)C(C(CC2CC(=O)NC(=O)C2)OC(=O)CC(=O)c2ccccc2)C1` (stereo not drawn)?
ASM inhibitor: -2.7%; Rango complex inh: -0.3%; Rango release inh: 0.7%; gsp antag: -13.7%; gsp agonist: 14.7%

What do the screens show for `Cc1ccc2cc(/C=C(\C#N)C(N)=O)c(N3CCCCC3)nc2c1`?
ASM inhibitor: -9.2%; Rango complex inh: inconclusive; Rango release inh: 0.0%; gsp antag: -13.6%; gsp agonist: inconclusive

Results for CCC(=O)Nc1cccc(NC(=S)NC(=O)c2ccccc2C)c1 ?
ASM inhibitor: 2.4%; Rango complex inh: 3.5%; Rango release inh: -12.1%; gsp antag: -0.2%; gsp agonist: -1.4%

How did COc1ccc2nc3n(c(=O)c2c1)-c1ccc(Cl)cc1C(=O)NC3Cc1ccc(O)cc1 (stereo not drawn) do in these assays?
ASM inhibitor: -5.0%; Rango complex inh: -0.6%; Rango release inh: -3.4%; gsp antag: -16.6%

How did CCCn1c(SCC(=O)Nc2ccccc2C(=O)NC2CC2)n[nH]c1=O do in these assays?
ASM inhibitor: -0.3%; Rango complex inh: -2.0%; Rango release inh: -0.5%; gsp antag: 30.7%; gsp agonist: 44.7µM*

How did Cc1ccc2[nH]c3c(=S)nc[nH]c3c2c1 do in these assays?
ASM inhibitor: 11.6%; Rango complex inh: -2.1%; Rango release inh: 1.3%; gsp antag: 31.2%; gsp agonist: 11.2µM*

What do the screens show for `Cc1cc(=O)[nH]c(SCC(=O)c2c(N)n(C)c(=O)n(C)c2=O)n1`?
ASM inhibitor: 1.9%; Rango complex inh: 0.3%; Rango release inh: 18.4%; gsp antag: 35.6%; gsp agonist: 25.1µM*

Results for CCOC(=O)[C@@H]1[C@H]2COc3ccc(Br)cc3[C@H]2N2C(=O)N(c3ccc(C)cc3)C(=O)[C@]12C ?
ASM inhibitor: -0.9%; Rango complex inh: -0.5%; Rango release inh: -14.1%; gsp antag: -8.1%; gsp agonist: -17.6%

What do the screens show for `CCOc1ccc(NC(=S)N2CCN(S(=O)(=O)c3ccc(OC)cc3)CC2)cc1`?
ASM inhibitor: 1.9%; Rango complex inh: -0.7%; Rango release inh: 4.5%; gsp antag: 1.9%; gsp agonist: 0.1%

What do the screens show for `CCc1cc(=O)oc2c(C)c(OS(C)(=O)=O)ccc12`?
ASM inhibitor: 307.7%; Rango complex inh: inconclusive; Rango release inh: -23.2%; gsp antag: 0.8%; gsp agonist: -0.8%

Results for CCOC(=O)/C(C#N)=C/c1cc2ccccc2nc1N1CCCCC1 ?
ASM inhibitor: -6.4%; Rango complex inh: 5.2%; Rango release inh: -3.0%; gsp antag: 2.7%; gsp agonist: 11.2µM*

What do the screens show for `C=CCn1c(SCc2ccc(C(=O)O)cc2)nc2sc(C)c(C)c2c1=O`?
ASM inhibitor: 4.6%; Rango complex inh: -1.5%; Rango release inh: -9.0%; gsp antag: -11.7%; gsp agonist: 21.7%

How did NC(=O)c1ccc(NC(=O)CNC(c2ccccc2)c2ccccc2)cc1 do in these assays?
ASM inhibitor: -1.9%; Rango complex inh: -2.2%; Rango release inh: 1.9%; gsp antag: 8.2%; gsp agonist: 16.4%[15.4 µM]

How did C=CCNC(=S)Nc1sc2c(c1C(=O)OCC)CC(C)(CC)OC2 (stereo not drawn) do in these assays?
ASM inhibitor: 2.7%; Rango complex inh: 0.3%; Rango release inh: 23.9%; gsp antag: 7.94µM*; gsp agonist: -1.7%[15.4 µM]

Results for CC1(C)Cc2nc(NC3CCCCC3)c(C#N)cc2CO1 ?
ASM inhibitor: 131.4%; Rango complex inh: 1.3%; Rango release inh: -15.6%; gsp antag: 14.1%; gsp agonist: -5.2%[15.4 µM]

How did COc1ccc(CCNC(=O)c2ccc(CS(=O)(=O)c3ccc(Cl)cc3)o2)cc1OC do in these assays?
ASM inhibitor: 2.5%; Rango complex inh: 1.4%; Rango release inh: 8.7%; gsp antag: 39.8µM*; gsp agonist: -21.1%

What do the screens show for `COC(=O)c1cc(CSc2nc3ccccc3c(=O)n2C)oc1C`?
ASM inhibitor: -7.5%; Rango complex inh: 2.5%; Rango release inh: -5.6%; gsp antag: 35.5µM*; gsp agonist: -15.8%

What do the screens show for `COc1cc2[nH]c(=S)nc(NCCc3ccc(S(N)(=O)=O)cc3)c2cc1OC`?
ASM inhibitor: -0.2%; Rango complex inh: -1.3%; Rango release inh: -0.7%; gsp antag: -2.7%; gsp agonist: 12.6µM*

How did CN1CCN(c2ccc(NC(=O)c3cc4ccccc4o3)cc2)CC1 do in these assays?
ASM inhibitor: 0.0%; Rango complex inh: 0.7%; Rango release inh: -0.3%; gsp antag: -3.0%; gsp agonist: -57.1%

Results for COc1ccc(OC)c(C2CC(=O)c3c([nH]c(C(=O)OCC4CCCO4)c3C)C2)c1 (stereo not drawn) ?
ASM inhibitor: -7.5%; Rango complex inh: -13.9%; Rango release inh: -9.2%; gsp antag: 39.8µM*; gsp agonist: -46.9%

What do the screens show for `COC(=O)c1c(NC(=O)C2CCCCC2C(=O)O)sc2c1CCCCC2` (stereo not drawn)?
ASM inhibitor: -3.3%; Rango complex inh: 0.9%; Rango release inh: 0.5%; gsp antag: -27.4%; gsp agonist: 26.4%[15.4 µM]

Results for CC(=O)Nc1ccc(S(=O)(=O)N2CCC(C(=O)N[C@@H](C)C(=O)NC3CCCC3)CC2)cc1 ?
ASM inhibitor: 4.3%; Rango complex inh: -0.1%; Rango release inh: 19.9%; gsp antag: 50.1µM*; gsp agonist: -38.4%

Results for O=C(Nc1ccccc1F)Nc1ccccc1OC(F)F ?
ASM inhibitor: -1.0%; Rango complex inh: 1.7%; Rango release inh: 1.7%; gsp antag: 7.5%; gsp agonist: 5.4%

Results for CCOC(=O)c1ccc(N2C(=O)c3n[nH]c(C)c3C2c2ccco2)cc1 (stereo not drawn) ?
ASM inhibitor: -0.6%; Rango complex inh: -1.3%; Rango release inh: 2.2%; gsp antag: -0.1%; gsp agonist: 37.2%

How did CC(C)c1ccc(NC(=O)c2ccc3c(c2)C(=O)N(Cc2cccnc2)C3=O)cc1 do in these assays?
ASM inhibitor: -19.2%; Rango complex inh: -1.8%; Rango release inh: -19.7%; gsp antag: 35.5µM*; gsp agonist: inconclusive

How did O=C(Nc1nnc(C(F)(F)F)s1)C1COc2ccccc2O1 (stereo not drawn) do in these assays?
ASM inhibitor: -0.6%; Rango complex inh: 3.9%; Rango release inh: -2.5%; gsp antag: 35.5µM*; gsp agonist: 0.0%
